# Test results as given in PubChem BioAssay (EPA / NIEHS).
# Results filed as inconclusive are left out. Activity calls are given as the source filed them. How the source made its calls, unless noted: active means hit-call score of the fitted dose curve at least 0.9, where 1 is the maximum; inconclusive means response in the unintended direction; inactive means score below 0.9.
# Key:
# PGR (gene 5241) [1] = molecular target: PGR (gene 5241) (UniProt P06401); assay: TOX21_PR_BLA_Followup_Agonist_ratio: Tox21 HEK293 Progesterone Receptor (PR) Agonism Beta-lactamase Follow-Up Assay, Ratio (AID 2283933)
# How it was run: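 Beta-lactamase reporter readout: ratio of cleaved (ch2) to uncleaved (ch1) substrate after 2 h room-temperature loading, following 16 h compound exposure at 37C. Cells were PR-UAS-bla HEK293T in 2% charcoal-stripped FBS medium. Viability was multiplexed by CellTiter-Glo.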
# PGR (gene 5241) [2] = molecular target: PGR (gene 5241) (UniProt P06401); assay: TOX21_PR_LUC_Followup_Agonist: Tox21 HEK293 Progesterone Receptor (PR) Agonism Luciferase Follow-Up Assay (AID 2283937; active means hit-call score of the fitted dose curve at least 0.9, where 1 is the maximum; inactive means score below 0.9)
# How it was run: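 Agonism scored as luciferase induction over DMSO, read by ONE-Glo after 30 min at RT. Compounds were incubated 16 h at 37C on HEK293-PR-A-luc cells (3,000/well, pre-plated 5 h) previously grown 5 days in charcoal-stripped serum.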
# [3] = TOX21_PR_LUC_Followup_Agonist_viability: Viability Assessment in the Tox21 HEK293 Progesterone Receptor (PR) Agonism Luciferase Follow-Up Assay (AID 2283941);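 further: loss of signal means cytotoxicity so actives lower viability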
# How it was run: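 Cytotoxicity counter-readout in the PR-A luciferase reporter line HEK293, with 16 h compound exposure at 37C after cells were cultured in charcoal-stripped serum. Cellular ATP quantified by CellTiter-Glo luminescence.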
# [4] = molecular target: Thyroid hormone receptor alpha (Rattus norvegicus) + Thyroid hormone receptor beta (Rattus norvegicus) (UniProt P18113+P63059); assay: TOX21_TR_LUC_GH3_Agonist_Followup: Tox21 GH3 Thyroid Hormone Receptor Agonism Luciferase Follow-Up Assay (AID 2283939)
# How it was run: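 Agonist-mode confirmatory run: 15 concentrations (5 nM to 92 uM final) on GH3 rat pituitary cells, 24 h at 37C/5% CO2, T3 as positive control. Luminescence read with ONE-Glo after 30 min.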
# THRA (gene 7067) = THRA (gene 7067) (UniProt P10827); assay: TOX21_TRA_COA_Agonist_Followup_ratio: Tox21 Thyroid Hormone Receptor alpha Agonism through Coactivator Recruitment Follow-Up Assay, Ratio (AID 2283948; active means hit-call score of the fitted dose curve at least 0.9, where 1 is the maximum; inactive means score below 0.9)
# How it was run: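 Cell-free TR-FRET coactivator recruitment: GST-tagged TRα LBD (2.5 nM) with 0.10% BSA was incubated with compound, then fluorescein-SRC-2 peptide (200 nM) and Tb-anti-GST antibody (2 nM) added. 520:495 nm ratio normalized to DMSO (0%) and T3 (100%).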
# THRB (gene 7068) = THRB (gene 7068) (UniProt P10828); assay: TOX21_TRB_COA_Agonist_Followup_ratio: Tox21 Thyroid Hormone Receptor beta Agonism through Coactivator Recruitment Follow-Up Assay, Ratio (AID 2283963; active means hit-call score of the fitted dose curve at least 0.9, where 1 is the maximum; inactive means score below 0.9)
# How it was run: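 GST-TRb LBD 5.0 nM + 0.10% BSA + cpd; add fluorescein-SRC-2 200 nM / Tb anti-GST Ab 2 nM; TR-FRET ex 340, em 520:495; norm DMSO 0%, T3 100%.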
# [5] = molecular target: Retinoic acid receptor RXR-alpha (Homo sapiens) (UniProt P19793); assay: TOX21_TR_RXR_BLA_Agonist_Followup_ratio: Tox21 Thyroid Hormone Receptor beta Retinoid X Receptor alpha (RXRa) Agonism Beta-lactamase (BLA) Follow-Up Assay, Ratio (AID 2283968)
# How it was run: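 Agonist mode: compounds given to RXRa-bla HEK293T cells at 11 concentrations, triplicate, 16 h at 37C/5% CO2. Readout is the 460:530 nm blue/green ratio after 2 h substrate loading at room temperature; DMSO baseline, 9-cis retinoic acid control.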
# [6] = tested on: Brachyury (BRA) Protein Expression, Deisenroth Lab, TBXT (gene 6862); assay: CCTE_Deisenroth_DEVTOX-GLR_legacy_Bra: (Legacy) CCTE's DevTox GLR-Endo Assay Evaluation of Brachyury (BRA) Protein Expression, Deisenroth Lab (AID 2284329; active means hit-call score of the fitted dose curve at least 0.9, where 1 is the maximum; inactive means score below 0.9)
# How it was run: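 Percent Bra-positive cells, scored by high-content imaging against a threshold of 5x BMAD over the undifferentiated control median, with the 0.2% DMSO median subtracted. RUES2-GLR cultures were dosed twice at 24 h intervals across a 48 h differentiation, at 1 nM–200 uM in ten steps, with n=4 replicates.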
# [7] = tested on: SRY-box transcription factor 17 (SOX17) Protein Expression, Deisenroth Lab, SOX17 (gene 64321); assay: CCTE_Deisenroth_DEVTOX-GLR_legacy_Sox17: (Legacy) CCTE's DevTox GLR-Endo Assay Evaluation of SRY-box transcription factor 17 (SOX17) Protein Expression, Deisenroth Lab (AID 2284341; active means hit-call score of the fitted dose curve at least 0.9, where 1 is the maximum; inactive means score below 0.9); conditions: actives raise or lower the signal
# How it was run: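 RUES2-GLR human pluripotent cells, seeded 24 h, then differentiated 48 h in defined media with two chemical exposures 24 h apart (1 nM - 200 uM, 10 points). Sox17+ fraction from high-content fluorescence imaging; bidirectional fit versus 0.2% DMSO.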
# [8] = tested on: SRY-box transcription factor 2 (SOX2) Protein Expression, Deisenroth Lab, SOX2 (gene 6657); assay: CCTE_Deisenroth_DEVTOX-GLR_legacy_Sox2: (Legacy) CCTE's DevTox GLR-Endo Assay Evaluation of SRY-box transcription factor 2 (SOX2) Protein Expression, Deisenroth Lab (AID 2284346; active means hit-call score of the fitted dose curve at least 0.9, where 1 is the maximum; inactive means score below 0.9)
# How it was run: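 Percent Sox2-positive cells was scored by high-content imaging of 5 fields per well. Positivity cutoff was 5x BMAD over the directed endoderm control, and the DMSO median was subtracted. Cells were RUES2-GLR, dosed twice at 24-h intervals over 48 h of differentiation (1 nM-200 uM).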
# [9] = tested on: SRY-box transcription factor 2 (SOX2) Protein Expression, Deisenroth Lab, SOX2 (gene 6657); assay: CCTE_Deisenroth_DEVTOX-GLR_Endo_SOX2: CCTE's DevTox GLR-Endo Assay Evaluation of SRY-box transcription factor 2 (SOX2) Protein Expression, Deisenroth Lab (AID 2284412)
# How it was run: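 Endpoint is percent SOX2-positive cells (SOX2+ count/total cells) minus 0.2% DMSO control, from high-content imaging of fixed, nuclear-stained RUES2-GLR cells. Dosing twice at 24 h intervals over 48 h differentiation, 1 nM–200 uM in 10 points.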
# [10] = tested on: Brachyury (BRA) Protein Expression, TBXT (gene 6862); assay: CCTE_Deisenroth_DEVTOX-GLR_Endo_BRA: CCTE's DevTox GLR-Endo Assay Evaluation of Brachyury (BRA) Protein Expression, Deisenroth Lab (AID 2284417; active means hit-call score of the fitted dose curve at least 0.9, where 1 is the maximum; inactive means score below 0.9)
# How it was run: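 RUES2-GLR human pluripotent cells, seeded 24 h, then differentiated 48 h in defined media with two chemical exposures 24 h apart (10-point series, 1 nM - 200 uM). Fixed, nuclear-stained, imaged; endpoint is percent BRA+ cells minus 0.2% DMSO control.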
# [11] = CCTE_Deisenroth_DEVTOX-GLR_Endo_CellCount: Viability Assessment in CCTE's DevTox GLR-Endo Assay, Deisenroth Lab (AID 2284420; active means hit-call score of the fitted dose curve at least 0.9, where 1 is the maximum; inactive means score below 0.9)
# How it was run: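 Percent change in nuclear-stain cell counts versus 0.2% DMSO, from high-content imaging over 5 fields per well. Over a 48 h endoderm differentiation, RUES2-GLR cells received two doses 24 h apart across a 1 nM–200 uM series, with n=4.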
# [12] = tested on: SRY-box transcription factor 17 (SOX17) Protein Expression, Deisenroth Lab, SOX17 (gene 64321); assay: CCTE_Deisenroth_DEVTOX-GLR_Pluri_SOX17: CCTE's DevTox GLR-Pluri Assay Evaluation of SRY-box transcription factor 17 (SOX17) Protein Expression, Deisenroth Lab (AID 2284427)
# How it was run: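 The endpoint is SOX17+ cells as a fraction of cell count, corrected for the 0.2% DMSO control and obtained by high-content fluorescence imaging of fixed cells. Cells were RUES2-GLR under a 48-hour endoderm differentiation, dosed twice at 24-hour intervals over 1 nM–200 uM.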
# [13] = tested on: SRY-box transcription factor 2 (SOX2) Protein Expression, Deisenroth Lab, SOX2 (gene 6657); assay: CCTE_Deisenroth_DEVTOX-GLR_Pluri_SOX2: CCTE's DevTox GLR-Pluri Assay Evaluation of SRY-box transcription factor 2 (SOX2) Protein Expression, Deisenroth Lab (AID 2284428; active means hit-call score of the fitted dose curve at least 0.9, where 1 is the maximum; inactive means score below 0.9)
# How it was run: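 Percent SOX2+ cells (SOX2+ count per total cells, fluorescent imaging) in RUES2-GLR human pluripotent line, expressed relative to 0.2% DMSO. Compounds dosed twice at 24 h intervals during 48 h, 1 nM - 200 uM, 10 concentrations.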
# [14] = tested on: Brachyury (BRA) Protein Expression, Deisenroth Lab, TBXT (gene 6862); assay: CCTE_Deisenroth_DEVTOX-GLR_Pluri_BRA: CCTE's DevTox GLR-Pluri Assay Evaluation of Brachyury (BRA) Protein Expression, Deisenroth Lab (AID 2284429)
# How it was run: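 Percent BRA+ cells (BRA+ count over total cells) by high-content imaging of fixed RUES2-GLR cultures, corrected by 0.2% DMSO control. Cells received two doses over 48-hour differentiation, 1 nM–200 uM, n=4 experiments.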
# [15] = CCTE_Deisenroth_DEVTOX-GLR_Pluri_CellCount: Viability Assessment in CCTE's DevTox GLR-Pluri Assay Evaluation of Total Cell Counts, Deisenroth Lab (AID 2284430; active means hit-call score of the fitted dose curve at least 0.9, where 1 is the maximum; inactive means score below 0.9)
# How it was run: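 Cytotoxicity readout: fluorescent nuclei counts by high-content imaging, expressed as percent change relative to 0.2% DMSO. Human RUES2-GLR pluripotent line differentiated 48 h, dosed twice at 24-h intervals across 1 nM - 200 uM (10 points).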
# Sequence of PGR (gene 5241) (P06401 whole entry, looked up): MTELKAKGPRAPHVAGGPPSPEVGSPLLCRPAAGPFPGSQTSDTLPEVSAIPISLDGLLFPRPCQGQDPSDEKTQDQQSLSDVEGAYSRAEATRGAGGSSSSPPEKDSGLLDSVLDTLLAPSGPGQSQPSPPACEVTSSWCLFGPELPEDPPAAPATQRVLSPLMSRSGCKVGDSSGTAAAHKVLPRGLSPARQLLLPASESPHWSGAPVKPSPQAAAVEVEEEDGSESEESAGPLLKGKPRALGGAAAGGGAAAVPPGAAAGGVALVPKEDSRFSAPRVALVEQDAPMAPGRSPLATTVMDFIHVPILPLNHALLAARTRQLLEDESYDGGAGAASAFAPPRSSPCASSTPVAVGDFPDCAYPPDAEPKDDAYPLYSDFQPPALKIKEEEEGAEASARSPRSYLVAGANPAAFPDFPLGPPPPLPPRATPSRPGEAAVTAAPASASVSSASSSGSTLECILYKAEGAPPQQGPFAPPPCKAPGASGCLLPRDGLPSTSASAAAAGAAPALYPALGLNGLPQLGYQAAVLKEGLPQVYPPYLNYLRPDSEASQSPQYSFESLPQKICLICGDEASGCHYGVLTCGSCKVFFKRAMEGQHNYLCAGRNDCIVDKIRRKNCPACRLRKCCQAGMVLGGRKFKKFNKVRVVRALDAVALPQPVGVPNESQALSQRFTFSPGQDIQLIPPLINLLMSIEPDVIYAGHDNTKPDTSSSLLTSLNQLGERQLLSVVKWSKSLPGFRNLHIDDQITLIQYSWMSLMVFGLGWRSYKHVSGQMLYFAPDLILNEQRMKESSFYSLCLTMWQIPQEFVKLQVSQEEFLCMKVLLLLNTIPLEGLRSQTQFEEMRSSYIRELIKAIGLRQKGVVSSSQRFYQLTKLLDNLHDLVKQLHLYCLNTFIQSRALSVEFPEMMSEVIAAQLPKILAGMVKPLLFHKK
# Sequence of THRB (gene 7068) (P10828 whole entry, looked up, the tested form may be a part): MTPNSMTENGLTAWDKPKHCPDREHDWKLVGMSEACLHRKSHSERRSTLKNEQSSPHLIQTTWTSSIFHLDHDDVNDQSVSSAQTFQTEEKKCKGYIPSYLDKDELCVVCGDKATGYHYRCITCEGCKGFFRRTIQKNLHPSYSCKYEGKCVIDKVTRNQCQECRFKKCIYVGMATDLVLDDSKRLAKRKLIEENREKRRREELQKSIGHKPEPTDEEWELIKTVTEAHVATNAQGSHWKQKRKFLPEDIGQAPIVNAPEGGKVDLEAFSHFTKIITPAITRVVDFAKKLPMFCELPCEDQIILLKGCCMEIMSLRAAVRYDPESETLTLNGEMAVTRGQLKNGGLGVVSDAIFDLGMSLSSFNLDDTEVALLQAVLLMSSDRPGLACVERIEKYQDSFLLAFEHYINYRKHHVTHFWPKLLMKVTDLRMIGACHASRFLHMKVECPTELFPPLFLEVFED
# Sequence of Retinoic acid receptor RXR-alpha (Homo sapiens) (P19793 whole entry, looked up): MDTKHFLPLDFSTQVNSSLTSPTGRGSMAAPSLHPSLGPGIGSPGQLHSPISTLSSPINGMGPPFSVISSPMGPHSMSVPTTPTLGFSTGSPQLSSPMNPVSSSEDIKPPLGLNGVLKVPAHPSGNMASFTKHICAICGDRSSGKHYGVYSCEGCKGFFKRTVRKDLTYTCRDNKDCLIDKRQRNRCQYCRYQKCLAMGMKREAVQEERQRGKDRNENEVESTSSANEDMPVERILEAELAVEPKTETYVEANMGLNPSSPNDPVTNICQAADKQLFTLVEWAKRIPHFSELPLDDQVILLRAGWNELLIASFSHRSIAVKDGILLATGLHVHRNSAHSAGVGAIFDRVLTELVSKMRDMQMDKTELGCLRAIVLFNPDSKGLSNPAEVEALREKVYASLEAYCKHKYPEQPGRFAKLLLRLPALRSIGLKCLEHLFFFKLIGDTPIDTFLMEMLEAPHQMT
# Sequence of THRA (gene 7067) (P10827 whole entry, looked up, the tested form may be a part): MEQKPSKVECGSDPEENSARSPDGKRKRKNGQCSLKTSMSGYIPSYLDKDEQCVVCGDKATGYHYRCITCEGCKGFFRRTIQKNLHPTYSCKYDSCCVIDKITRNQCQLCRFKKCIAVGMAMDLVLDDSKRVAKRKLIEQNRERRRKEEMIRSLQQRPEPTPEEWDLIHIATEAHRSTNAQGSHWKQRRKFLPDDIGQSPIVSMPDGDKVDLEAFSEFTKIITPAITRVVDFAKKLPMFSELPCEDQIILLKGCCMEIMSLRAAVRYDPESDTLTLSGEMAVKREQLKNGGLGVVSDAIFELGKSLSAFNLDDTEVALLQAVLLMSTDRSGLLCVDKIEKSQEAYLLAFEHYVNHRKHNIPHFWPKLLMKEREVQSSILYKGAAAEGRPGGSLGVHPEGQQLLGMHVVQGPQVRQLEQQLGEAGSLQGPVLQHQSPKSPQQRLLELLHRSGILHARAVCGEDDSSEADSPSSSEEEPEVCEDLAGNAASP
# Sequence of Thyroid hormone receptor alpha (Rattus norvegicus) + Thyroid hormone receptor beta (Rattus norvegicus) (P63059 whole entry, looked up): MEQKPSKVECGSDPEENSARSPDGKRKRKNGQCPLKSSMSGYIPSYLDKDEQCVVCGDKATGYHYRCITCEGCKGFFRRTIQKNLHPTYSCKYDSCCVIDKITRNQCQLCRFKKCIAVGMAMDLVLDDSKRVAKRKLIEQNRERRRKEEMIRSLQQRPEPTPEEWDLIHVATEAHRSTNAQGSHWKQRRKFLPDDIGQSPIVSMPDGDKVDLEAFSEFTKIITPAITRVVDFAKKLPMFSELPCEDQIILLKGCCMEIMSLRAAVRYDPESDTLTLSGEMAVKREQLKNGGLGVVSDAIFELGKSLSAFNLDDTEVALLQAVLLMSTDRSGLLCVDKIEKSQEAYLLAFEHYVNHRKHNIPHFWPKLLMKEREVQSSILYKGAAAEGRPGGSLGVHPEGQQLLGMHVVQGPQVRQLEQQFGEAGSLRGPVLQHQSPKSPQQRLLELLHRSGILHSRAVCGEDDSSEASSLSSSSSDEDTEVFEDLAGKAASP
# Sequence of Thyroid hormone receptor alpha (Rattus norvegicus) + Thyroid hormone receptor beta (Rattus norvegicus) (P18113 whole entry, looked up): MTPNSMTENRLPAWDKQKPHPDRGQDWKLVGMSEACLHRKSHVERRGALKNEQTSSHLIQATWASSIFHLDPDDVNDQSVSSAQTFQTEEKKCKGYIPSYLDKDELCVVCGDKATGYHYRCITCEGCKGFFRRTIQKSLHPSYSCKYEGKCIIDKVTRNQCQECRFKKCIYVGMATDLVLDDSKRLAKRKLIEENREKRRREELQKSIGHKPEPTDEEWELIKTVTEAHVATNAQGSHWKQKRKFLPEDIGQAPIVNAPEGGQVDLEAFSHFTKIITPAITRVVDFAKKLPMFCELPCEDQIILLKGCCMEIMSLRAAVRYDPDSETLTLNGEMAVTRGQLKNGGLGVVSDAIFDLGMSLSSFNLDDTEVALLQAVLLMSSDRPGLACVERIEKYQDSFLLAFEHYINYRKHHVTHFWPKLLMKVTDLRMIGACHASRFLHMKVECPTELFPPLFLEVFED
compound,measurement,setting,value
NC(=O)n1c(O)c(C(=O)c2cccs2)c2cc(Cl)ccc21,outcome,PGR (gene 5241) [1],inactive
same,outcome,PGR (gene 5241) [2],inactive
same,outcome,[3],inactive
CC(C)(C)CC(C)(C)c1ccc(O)c(Cc2ccc(Cl)cc2Cl)c1,AC50,[4],2.83 µM (active)
same,AC50,THRA (gene 7067),12.1 µM (active)
same,AC50,THRB (gene 7068),12.2 µM (active)
same,outcome,[5],inactive
Cc1ccc(/C=N/n2c(-c3ccccc3)csc2=S)cc1,outcome,[3],inactive
CCN(CC)CCNC(=O)c1c(C)[nH]c(/C=C2\C(=O)Nc3ccc(F)cc32)c1C,AC50,[6],6.88 µM (active)
same,AC50,[7],623 nM (active)
same,AC50,[8],621 nM (active)
same,AC50,[9],2.5 µM (active)
same,AC50,[10],826 nM (active)
same,AC50,[11],1.62 µM (active)
same,AC50,[12],1.46 µM (active)
same,AC50,[13],432 nM (active)
same,AC50,[14],264 nM (active)
same,AC50,[15],1.23 µM (active)
COC(=O)C1=C(C)NC(C)=C(C(=O)OCC(C)=O)C1c1ccccc1[N+](=O)[O-] (stereo not drawn),outcome,[3],inactive
CCC(=C(CC)c1ccc(O)cc1)c1ccc(O)cc1,outcome,PGR (gene 5241) [1],inactive
same,outcome,[3],inactive
C=C1C(CCl)(CCl)C2(Cl)C(Cl)C(Cl)C1(Cl)C2(Cl)Cl (stereo not drawn),outcome,PGR (gene 5241) [1],inactive
same,AC50,PGR (gene 5241) [2],8.97 µM (active)
Oc1ccc(N=Nc2ccccc2)cc1,outcome,PGR (gene 5241) [1],inactive
same,outcome,PGR (gene 5241) [2],inactive
same,outcome,[3],inactive
Cc1cc(-n2c(=O)[nH]c(=O)n(C)c2=O)ccc1Oc1ccc(S(=O)(=O)C(F)(F)F)cc1,outcome,[4],inactive
same,outcome,THRA (gene 7067),inactive
same,outcome,THRB (gene 7068),inactive
same,outcome,[5],inactive
COC(=O)C1=C(C)NC(COC(N)=O)=C(C(=O)OC(C)C)C1c1cccc(Cl)c1Cl (stereo not drawn),AC50,PGR (gene 5241) [1],23 µM (active)
same,outcome,PGR (gene 5241) [2],inactive
same,outcome,[3],inactive
